Measurements from PubChem BioAssay (NCI).
The panel holds about 79,000 compounds, 15% with a hit somewhere; the sample as a whole holds those more often. The source made the active and inactive calls. Rule as the data show it: active = growth inhibition above about 70%; inactive = the rest.

Key:
[1] = NCI Yeast Anticancer Drug Screen. Data for the rad52 strain (AID 147);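 also: 0% = growth of vehicle-treated control cultures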; settings: S. cerevisiae rad52 mutant growth inhibition, hits give high values
Outline: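 Growth of repair-deficient yeast cells was compared between compound-treated and vehicle-treated cultures to give percent inhibition.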

[2] = NCI Yeast Anticancer Drug Screen. Data for the rad50EPP+ strain (AID 151);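 also: 0% = growth of vehicle-treated control cultures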; settings: S. cerevisiae rad50 mutant strain, hits give high values
Outline: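 Measured: growth inhibition of rad50EPP+ yeast. Reference: vehicle-treated controls. Screen uses strains with defined genetic alterations in DNA damage repair or cell cycle control.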

[3] = NCI Yeast Anticancer Drug Screen. Data for the mgt1 strain (AID 153); settings: S. cerevisiae mgt1 mutant growth inhibition, hits give high values
Outline: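 Compounds were applied to mgt1 mutant yeast, and growth was then compared against vehicle-treated control cultures to give percent inhibition.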

[4] = NCI Yeast Anticancer Drug Screen. Data for the rad50 strain (AID 155);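 also: 0% = growth of vehicle-only cultures of the same strain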; settings: S. cerevisiae rad50 strain growth inhibition, hits give high values
Outline: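 Readout: growth inhibition relative to vehicle-treated cultures. Compound exposure was carried out in a genetically defined yeast strain deficient in DNA damage repair.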

[5] = NCI Yeast Anticancer Drug Screen. Data for the mec2-1 strain (AID 157); settings: S. cerevisiae mec2-1 strain, hits give high values
Outline: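 Compounds were applied to mec2-1 yeast cells. Their growth was then compared with that of vehicle-treated cultures to give growth inhibition.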

[6] = NCI Yeast Anticancer Drug Screen. Data for the rad14 strain (AID 159);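 also: 0% = growth of vehicle-treated control cultures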; settings: S. cerevisiae rad14 strain growth inhibition, hits give high values
Outline: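 Growth inhibition vs vehicle controls; genetically altered yeast strain (DNA damage repair defect) treated with test compounds.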

[7] = NCI Yeast Anticancer Drug Screen. Data for the sgs1 mgt1 strain (AID 161);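 also: 0% = growth of cultures given vehicle only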; settings: S. cerevisiae sgs1 mgt1 strain, hits give high values
Outline: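 Growth of a repair-deficient yeast mutant was monitored after compound treatment and expressed as inhibition relative to vehicle-treated cultures.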

[8] = NCI Yeast Anticancer Drug Screen. Data for the CLN2oe strain (AID 163);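 also: 0% = growth of vehicle-only control cultures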; settings: S. cerevisiae CLN2oe strain, hits give high values
Outline: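 Cells of an engineered yeast line with disturbed cell-cycle regulation are treated with compound. Inhibition of growth is then calculated relative to the vehicle-treated reference.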

[9] = NCI Yeast Anticancer Drug Screen. Data for the cln2 rad14 strain (AID 165);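 also: 0% = growth equal to vehicle treated cultures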; settings: S. cerevisiae cln2 rad14 strain, hits give high values
Outline: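 Strain: cln2 rad14 yeast, altered in cell cycle control and DNA damage repair. Read-out: growth inhibition vs vehicle.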

[10] = NCI Yeast Anticancer Drug Screen. Data for the bub3 strain (AID 167); settings: S. cerevisiae bub3 mutant strain, hits give high values
Outline: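 Readout: yeast growth inhibition, expressed relative to vehicle-only wells. The test organism is a mutant strain from a panel with lesions in DNA repair or checkpoint genes.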

[11] = NCI Yeast Anticancer Drug Screen. Data for the wt2 strain (AID 169);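 also: 0% = growth of vehicle-treated yeast cultures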; settings: S. cerevisiae wt2 strain growth inhibition, hits give high values
Outline: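 Growth of compound-treated yeast is measured and expressed as inhibition relative to vehicle-only controls.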

[12] = NCI Yeast Anticancer Drug Screen. Data for the sgs1 strain (AID 173);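 also: 0% = growth of vehicle-only control cultures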; settings: S. cerevisiae sgs1 mutant, hits give high values
Outline: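 Strain with an altered DNA repair or cell cycle pathway exposed to compound. Growth then measured. Value = inhibition versus vehicle control.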

[13] = NCI Yeast Anticancer Drug Screen. Data for the mlh1 rad18 strain (AID 175); settings: S. cerevisiae mlh1 rad18 strain growth inhibition, hits give high values
Outline: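 A repair-deficient yeast strain is exposed to test compound, and growth is scored relative to vehicle-treated controls.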

[14] = NCI Yeast Anticancer Drug Screen. Data for the rad18 strain (AID 177); settings: S. cerevisiae rad18 mutant growth inhibition, hits give high values
Outline: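 DNA-repair-defective yeast; compound treatment; growth inhibition scored against vehicle.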

[15] = at 5.0 µM (retest, dose inferred, filed as 0.5)
[16] = at 50.0 µM (retest, dose inferred, filed as 5.0)

Measured: growth inhibition

CC(C)/C(Cl)=N\OC(=O)Nc1ccccc1F
inactive: [1]; at 1.2 µM 4% | [1]; at 3.7 µM 9% | [1]; at 11.0 µM 19% | [1]; at 33.0 µM 35% | [1]; at 100.0 µM 35% | [2]; at 1.2 µM 18% | [2]; at 3.7 µM 28% | [2]; at 11.0 µM 46% | [2]; at 33.0 µM 59% | [2]; at 100.0 µM 46% | [3]; at 1.2 µM 0% | [3]; at 3.7 µM 6% | [3]; at 11.0 µM 21% | [3]; at 33.0 µM 23% | [3]; at 100.0 µM 21% | [4]; at 1.2 µM 9% | [4]; at 3.7 µM 17% | [4]; [15] 2% | [4]; at 11.0 µM 21% | [4]; at 33.0 µM 43% | [4]; at 50.0 µM -7.75% | [4]; at 100.0 µM 40% | [5]; at 1.2 µM 11% | [5]; at 3.7 µM 17% | [5]; [15] -1% | [5]; at 11.0 µM 23% | [5]; at 33.0 µM 31% | [5]; at 100.0 µM 31% | [6]; at 1.2 µM 6% | [6]; at 3.7 µM 14% | [6]; at 11.0 µM 9% | [6]; at 33.0 µM 23% | [6]; at 100.0 µM 26% | [7]; [15] -38% | [7]; at 50.0 µM 62.5% | [8]; at 1.2 µM 15% | [8]; at 3.7 µM 14% | [8]; at 11.0 µM 19% | [8]; at 33.0 µM 19% | [8]; at 100.0 µM 23% | [9]; [15] 23% | [9]; [16] 37% | [9]; at 50.0 µM 35.1% | [10]; at 1.2 µM 55% | [10]; [15] 49% | [11]; at 1.2 µM 0% | [11]; at 3.7 µM 5% | [11]; at 11.0 µM 15% | [11]; at 33.0 µM 41% | [11]; at 100.0 µM 29% | [12]; at 1.2 µM 6% | [12]; at 3.7 µM 13% | [12]; at 11.0 µM 34% | [12]; at 33.0 µM 60% | [12]; at 100.0 µM 49% | [13]; [15] -15% | [13]; [16] 66% | [13]; at 50.0 µM 58.9% | [14]; at 1.2 µM -6% | [14]; at 3.7 µM 3% | [14]; at 11.0 µM 17% | [14]; at 33.0 µM 43% | [14]; at 100.0 µM 41%
active: [4]; [16] 85% | [5]; [16] 86% | [5]; at 50.0 µM 76% | [7]; [16] 82% | [10]; at 3.7 µM 83% | [10]; at 11.0 µM 92% | [10]; at 33.0 µM 93% | [10]; [16] 98% | [10]; at 50.0 µM 82% | [10]; at 100.0 µM 94%
